Laboratory results taken from the antibiotic and cytotoxicity screens of Wong et al. (2023).
About 500 (1.3%) of roughly 39,000 compounds were called active. The sample holds actives, similar compounds and a random draw of the others, so the mix is not that of the screen.

test system: S. aureus RN4220; assay: growth inhibition call (relative growth <= 0.2); conditions: 50 µM

Growth inhibition call, active:
CN[C@@H]1[C@@H](C)O[C@@H](O[C@H]2[C@H](C)O[C@@H](O[C@@H]3/C(C)=C/C[C@@H]4C[C@@H](C[C@]5(C=C[C@H](C)[C@@H](C(C)C)O5)O4)OC(=O)[C@@H]4C=C(C)[C@@H](O)[C@H]5OC/C(=C\C=C\[C@@H]3C)[C@]54O)C[C@@H]2OC)C[C@H]1OC
CCCCc1nn(-c2ccccc2C(F)(F)F)c(=O)n1Cc1ccc(-c2ccccc2S(=O)(=O)NC(=O)c2sccc2C)cc1
Nc1ccc(Oc2ccc3ccccc3c2Cl)c(Cl)c1
Cc1c2oc3c(C)ccc(C(=O)N[C@@H]4C(=O)N[C@@H](C(C)C)C(=O)N5CCC[C@H]5C(=O)N(C)CC(=O)N(C)[C@@H](C(C)C)C(=O)O[C@@H]4C)c3nc-2c(C(=O)N[C@@H]2C(=O)N[C@@H](C(C)C)C(=O)N3CCC[C@H]3C(=O)N(C)CC(=O)N(C)[C@@H](C(C)C)C(=O)O[C@@H]2C)c(N)c1=O
COc1ccc(C[C@H](N)C(=O)N[C@H]2[C@@H](O)[C@H](n3cnc4c(N(C)C)ncnc43)O[C@@H]2CO)cc1
C[C@@H]1CN([C@H](C)CO)C(=O)c2cccc(NC(=O)Nc3ccc(C(F)(F)F)cc3)c2O[C@@H]1CN(C)CC1CCCCC1
CC(=O)NC[C@H]1CN(c2ccc(N3CCN(C(=O)CO)CC3)c(F)c2)C(=O)O1
Cn1cnc(CCNC(=O)C[C@H]2CC[C@@H]3[C@H](COC[C@H](O)CN3C(=O)Nc3ccc(C(F)(F)F)cc3)O2)c1
C=C(NC(=O)C(=C)NC(=O)c1csc(C2=NC3c4csc(n4)C4NC(=O)c5csc(n5)C(C(C)(O)C(C)O)NC(=O)C5CSC(=N5)C(=CC)NC(=O)C(C(C)O)NC(=O)c5csc(n5)C3(CC2)NC(=O)C(C)NC(=O)C(=C)NC(=O)C(C)NC(=O)C(C(C)CC)NC2C=Cc3c(C(C)O)cc(nc3C2O)C(=O)OC4C)n1)C(N)=O (configuration not stated)
CCC1OC(=O)CC(O)C(C)C(OC2OC(C)C(O)C(N(C)C)C2O)C(CCN2CC(C)CC(C)C2)CC(C)C(=O)C=CC(C)=CC1COC1OC(C)C(O)C(OC)C1OC (configuration not stated)
CC(=O)OC1CC2(C)C(CC(O)C3C4(C)CCC(O)C(C)C4CCC32C)C1=C(CCC=C(C)C)C(=O)O (configuration not stated)
Cc1ccc(CNc2ccc3c(c2)ncn3C2CCCCC2)cc1

Growth inhibition call, inactive:
Cc1noc(C)c1NC(=O)Nc1ccc2c(c1)CC(=O)N([C@@H](C)CO)C[C@@H](C)[C@@H](CN(C)S(C)(=O)=O)O2
Cc1ccc(S(=O)(=O)Nc2ccc3c(c2)C(=O)N([C@@H](C)CO)C[C@@H](C)[C@H](CN(C)S(=O)(=O)c2ccc(C)cc2)OCCCC[C@H](C)O3)cc1
C[C@@H]1CN([C@H](C)CO)C(=O)c2ccccc2-c2ccccc2CO[C@@H]1CN(C)Cc1ccc(C(F)(F)F)cc1
C[C@@H]1CN([C@H](C)CO)C(=O)c2cc(NC(=O)Nc3ccc(C(F)(F)F)cc3)ccc2O[C@@H](C)CCCCO[C@@H]1CN(C)S(=O)(=O)c1cn(C)cn1
O=C1NCc2ccccc21
NCC1OC(OC2C(N)CC(N)C(OC3OC(CO)C(O)C(N)C3O)C2O)C(O)C(O)C1O.O=S(=O)(O)O (configuration not stated)
C/C=C(/C)C(=O)O[C@H]1[C@@H](OC(C)=O)[C@@]2(CO)[C@@H](O)C[C@@]3(C)C(=CC[C@H]4[C@@]5(C)CC[C@@H](O[C@H]6O[C@H](C(=O)O)[C@@H](O[C@H]7O[C@@H](CO)[C@@H](O)[C@@H](O)[C@@H]7O)[C@@H](O)[C@@H]6O[C@H]6O[C@@H](CO)[C@@H](O)[C@@H](O)[C@@H]6O)[C@@](C)(CO)[C@@H]5CC[C@]43C)[C@@H]2CC1(C)C
C=C(NC(=O)C(=C)NC(=O)c1csc(C2=N[C@@H]3c4csc(n4)[C@@H]4NC(=O)c5csc(n5)[C@H](C(C)(O)[C@@H](C)O)NC(=O)[C@H]5CSC(=N5)/C(=C/C)NC(=O)[C@H]([C@@H](C)O)NC(=O)c5csc(n5)[C@]3(CC2)NC(=O)[C@@H](C)NC(=O)C(=C)NC(=O)[C@@H](C)NC(=O)[C@@H]([C@H](C)CC)N[C@H]2C=Cc3c([C@@H](C)O)cc(nc3[C@@H]2O)C(=O)O[C@H]4C)n1)C(N)=O (some centres not stated)
COc1ccccc1C#Cc1ccc2c(c1)O[C@@H](CN(C)C(C)=O)[C@H](C)CN([C@@H](C)CO)S2(=O)=O
C[C@@H]1CN([C@H](C)CO)C(=O)c2cc(NC(=O)CCC(F)(F)F)ccc2O[C@@H]1CN(C)C(=O)Nc1ccc(C(F)(F)F)cc1
O=c1c(O)nnc2n1CCN2c1ccccc1
C[C@@H]1CN([C@H](C)CO)C(=O)Cc2cc(NS(=O)(=O)c3cn(C)cn3)ccc2O[C@H]1CN(C)S(=O)(=O)c1ccccc1
C[C@@H]1CN([C@@H](C)CO)C(=O)c2cc(NC(=O)Nc3ccc(C(F)(F)F)cc3)ccc2O[C@@H](C)CCCCO[C@@H]1CN(C)S(=O)(=O)c1cn(C)cn1
CC(C)NC(=N)NC(=N)Nc1ccc(Cl)cc1.Cl
O=C(C[C@@H]1C=C[C@@H](NC(=O)CN2CCOCC2)[C@@H](CO)O1)NCCc1ccncc1
Cc1ccc(S(=O)(=O)N(C)C[C@H]2Oc3c(NS(=O)(=O)c4ccc(F)cc4)cccc3C(=O)N([C@@H](C)CO)C[C@H]2C)cc1
C[C@@H]1CN([C@H](C)CO)C(=O)c2cc(NS(=O)(=O)c3ccccc3)ccc2O[C@@H](C)CCCCO[C@H]1CN(C)C(=O)NC1CCCCC1
COc1ccccc1[C@@H](NC(=O)C1CCN(CCOc2ccc(Cl)cc2Cl)CC1)c1ccccn1
C=C(NC(=O)C(=C)NC(=O)c1csc(C2=N[C@H]3c4csc(n4)[C@H]4NC(=O)c5csc(n5)[C@H](C(C)(O)[C@@H](C)O)NC(=O)[C@H]5CSC(=N5)C(=CC)NC(=O)[C@H]([C@@H](C)O)NC(=O)c5csc(n5)[C@]3(CC2)NC(=O)[C@H](C)NC(=O)C(=C)NC(=O)[C@H](C)NC(=O)[C@H]([C@H](C)CC)N[C@@H]2C=Cc3c([C@H](C)O)cc(nc3[C@H]2O)C(=O)O[C@@H]4C)n1)C(N)=O (some centres not stated)
OC[C@H]1O[C@@H]2O[C@H]3[C@H](O)[C@@H](O)[C@@H](O[C@H]4[C@H](O)[C@@H](O)[C@@H](O[C@H]5[C@H](O)[C@@H](O)[C@@H](O[C@H]6[C@H](O)[C@@H](O)[C@@H](O[C@H]7[C@H](O)[C@@H](O)[C@@H](O[C@H]1[C@H](O)[C@H]2O)O[C@@H]7CO)O[C@@H]6CO)O[C@@H]5CO)O[C@@H]4CO)O[C@@H]3CO
C[C@H](CO)N1C[C@H](C)[C@@H](CN(C)Cc2ccc(Oc3ccccc3)cc2)Oc2c(NC(=O)C3CCCCC3)cccc2C1=O
Cc1noc(C)c1NC(=O)Nc1ccc2c(c1)C(=O)N([C@@H](C)CO)C[C@H](C)[C@H](CN(C)S(=O)(=O)c1ccccc1)O2
Cn1cc(S(=O)(=O)N2CCN(c3ccc(F)cc3)CC2)c(=O)n(C)c1=O
CCCNC(=O)N(C)C[C@H]1Oc2cc(-c3ccccc3F)ccc2S(=O)(=O)N([C@@H](C)CO)C[C@H]1C
COc1cccc(NC(=O)C[C@@H]2CC[C@@H]3[C@H](COc4ccc(NC(=O)C5CCOCC5)cc4C(=O)N3C)O2)c1
C[C@@H]1CCCCO[C@@H](CN(C)C(=O)c2ccncc2)[C@H](C)CN([C@H](C)CO)C(=O)c2cc(NC(=O)C3CCCCC3)ccc2O1
C[N+](C)(C)CCCCNC(=O)[C@@H]1C[C@@H]2C(=O)N[C@@H](CCCC[N+](C)(C)C)C(=O)N2[C@@H]1c1cccc(OCCO)c1
C[C@H](CO)N1C[C@H](C)[C@@H](CN(C)CC2CC2)Oc2ccc(NS(=O)(=O)c3cccs3)cc2C1=O
CN(C)c1cc(NC(=O)CNC(C)(C)C)c(O)c2c1C[C@H]1C[C@H]3[C@H](N(C)C)C(=O)[C@@H](C(N)=O)C(=O)[C@@]3(O)C(=O)[C@H]1C2=O
Cn1cnc(CCNC(=O)C[C@H]2CC[C@@H]3[C@H](COC[C@@H](O)CN3C(=O)Nc3ccc(Cl)cc3)O2)c1
O=C(C[C@@H]1CC[C@@H]2[C@H](COC[C@@H](O)CN2S(=O)(=O)c2ccc(Cl)cc2)O1)NCC1CCCCC1
C[C@@H]1CCCCO[C@H](CN(C)C(=O)Nc2cccc3ccccc23)[C@@H](C)CN([C@@H](C)CO)C(=O)c2cc(NC(=O)Nc3ccc(F)cc3)ccc2O1
C[C@H]1CN([C@@H](C)CO)C(=O)Cc2cc(NS(=O)(=O)c3ccc(F)cc3)ccc2O[C@@H]1CN(C)S(C)(=O)=O
O=C(O)CC[C@H]1CCCCN1
COc1ccc(S(=O)(=O)Nc2ccc3c(c2)C(=O)N([C@@H](C)CO)C[C@H](C)[C@H](CN(C)C(=O)Nc2ccccc2)OCCCC[C@H](C)O3)cc1
C=CC[C@H](CC(=O)NCCO)C(=O)N[C@H](COC(=O)[C@@H](CC=C)CC(=O)OC(C)(C)C)Cc1ccccc1
O=S(=O)(O)c1cc(O)ccc1O
C[C@@H]1CN([C@H](C)CO)C(=O)c2cccc(NC(=O)Nc3ccc(C(F)(F)F)cc3)c2O[C@H]1CN(C)CC1CCCCC1
CN[C@@H]1[C@@H](O)[C@@H](O[C@@H]2[C@@H](O)[C@H](O[C@H]3OC(CN)=CC[C@H]3N)[C@@H](N)C[C@H]2N)OC[C@]1(C)O
NC[C@H]1O[C@H](O[C@H]2[C@@H](O[C@@H]3O[C@H](CO)[C@@H](O)[C@H]3O)[C@@H](O)[C@H](N)C[C@@H]2N)[C@H](N)[C@@H](O)[C@@H]1O
CC(=O)OC1(C(C)=O)CCC2C3C=C(C)C4=CC(=O)CCC4(C)C3CCC21C (configuration not stated)
CN(C)CC(=O)N[C@H]1C=C[C@H](CC(=O)O)O[C@H]1CO
CCCN(C)C[C@@H]1OCCCC[C@@H](C)Oc2ccc(NC(=O)c3ccccc3)cc2C(=O)N([C@H](C)CO)C[C@@H]1C
C[C@@H]1CCCCO[C@@H](CN(C)CC2CCCCC2)[C@H](C)CN([C@@H](C)CO)C(=O)c2cc(NS(=O)(=O)c3cccs3)ccc2O1
C[C@H](CO)N1C[C@H](C)[C@@H](CN(C)S(=O)(=O)c2cn(C)cn2)Oc2ccc(NC(=O)Nc3ccc4c(c3)OCO4)cc2CC1=O
COC(=O)c1c(-c2c(Cl)cccc2Cl)noc1-c1cnn(-c2cccc(Cl)c2)c1C(F)(F)F
COc1ccc(C)cc1S(=O)(=O)NCCO
Cc1ccc(S(=O)(=O)Nc2ccc3c(c2)CC(=O)N([C@@H](C)CO)C[C@H](C)[C@H](CN(C)S(=O)(=O)c2c(C)noc2C)O3)cc1
O=C(O)c1ccc2ccccc2c1
Cc1nn(C)cc1NC(=O)C[C@H]1CC[C@@H]2[C@H](COc3ccc(NC(=O)C4CCOCC4)cc3C(=O)N2C)O1
